SMILES strings stand for the structures. Unmarked numbers belong to inactive results. The source made the active and inactive calls. Calls come from the whole dose curve; as a rule, active = well fitted curve in the direction sought with a large enough effect in the repeat runs; inconclusive = weak or mixed curves; inactive = flat fitted curve, though single readings scatter.
% is set by controls: 0 for no effect and ±100 for the full control effect.

This experiment is described as follows: qHTS assay to test for compound auto fluorescence at 590 nm (red) in HepG2 cell free culture (AID 720684). The note with it: cell-free medium autofluorescence, red 540/590 nm; series mostly up to 91.3 µM. The source says:
U.S. Tox21 Program National Center for Advancing Translational Sciences [NCATS] NIH Chemical Genomics Center [NCGC] U.S. Environmental Protection Agency [EPA] National Institutes of Environmental Health Sciences [NIEHS] National Toxicology Program [NTP] U.S. Food and Drug Administration [FDA] Tox21 Assay Overview: Compound auto fluorescence often interferes with screening of the compound library against various biological targets and signaling pathways. Some of these compounds may have fluorophoric properties. Such properties may interfere with the assay outputs resulting in false positives and/or negatives. To decrease such complications and ensure the compound activities are relevant in terms of biological response, the Tox21 10K compound library was screened for auto fluorescence. From the fluorophores used as reporter signals in our screening assays, the auto fluorescence equivalencies of compounds against three fluorophores have been evaluated: Triamterene, Fluorescein and Rose Bengal sodium for blue, green and red fluorescence, respectively. The fluorescence intensities were measured using Excitation/Emission wavelengths at 405/460nm, 485/535nm and 540/590nm for blue, green and red labels, respectively. This assay includes the red fluorescence data.
Tox21 Assay Protocol Summary: 5 uL of culture medium (MEM containing 10% FBS) per well was dispensed into black wall/clear bottom 1536-well plates using a Multidrop Combi Dispenser (ThermoFisher Scientific, Waltham, MA). After 23 nL compound or DMSO vehicle was transferred into assay plate by a pintool work station (Kalypsys, San Diego, CA), fluorescence intensities in the assay plates were measured by an Envision (PerkinElmer, Shelton, CT) plate reader using three labels for measuring blue, green and red fluorescence at […] 460, 535 and 590nm respectively.
On the technique in general: qHTS replaces the single test concentration by a dilution series.
For `N[C@@H](COP(=O)(O)O)C(=O)O`, the outcome was inactive.

Consider `CCCC/C=C\CCCCCCCCCC=O`, for which the result was inactive.

Turning to `CC(C(=O)O)c1ccc2c(c1)CC(=O)c1ccccc1S2` (stereo not given), the outcome was inactive. Still for that read-out and setting: then `CC(C)CCCC(C)(C)O`, with “inactive”. The same measure, in the same setting: the same measure for `CCCCCCCCOS(=O)(=O)O`: “inactive”; for `CCOCCOCCOCC`: “inactive”. The same measure, in the same setting: the same measure for `CCCCOC(=O)c1ccccc1`: “inactive”; for `Nc1ncnc(Nc2ccccc2)n1`: “inactive”.

Consider `COC(=O)CCCCCCCC(=O)OC`, for which the compound was classed as inactive. For the compound `CC(C)OC(=O)CCCCC(=O)OC(C)C`, the outcome was inactive. Still for that read-out and setting: then `CC(C)CC(C)CC(C)CC(C)COC(=O)c1ccccc1C(=O)OCC(C)CC(C)CC(C)CC(C)C` (stereo not given), with “inactive”; and `N#Cc1ccc(C(=O)O)cc1`, with “inactive”. On to `CC1=C(C(=O)O)N2C(=O)[C@@H](NC(=O)[C@H](N)c3ccc(O)cc3)[C@H]2SC1`, for which the fluorescence, % of Rose Bengal is -0.146% [at 18.6 µM]. Consider `COC(=O)c1ccccc1C(=O)c1ccc(OCCN2CCCCC2)cc1`, for which the compound was called inactive.

As for `OC[C@H](Cc1cccc(O)c1)[C@H](CO)Cc1cccc(O)c1`, the outcome was inactive. On the same count and under the same terms, then `CCC(C=O)CC`, with “inactive”. For the compound `CCNC(=O)C1CC(C)CCC1C(C)C` (stereo not given), the outcome was inactive. On the same count and under the same terms, the same measure for `CCCCCCCCC1CCC(=O)O1` (stereo not given): “inactive”. Still for that read-out and setting: the same measure for `Nc1ccc([N+](=O)[O-])c(N)c1`: “inactive”. On to `C=CC(OCC)OCC`, for which the compound was called inactive.

Regarding `Cc1ccc2c(c1)OCC(=O)CO2`, the compound was classed as inactive. `Cc1cc(C(C)(C)C)c(O)c(C)c1CC1=NCCN1`: the call was inactive. Turning to `O=Cc1ccc(Cl)c(Cl)c1`, the compound was classed as inactive. With `C[C@@H](O)[C@H]1C(=O)N2C(C(=O)O)=C(SCCN=CN)C[C@H]12`, the fluorescence, % of Rose Bengal was 0.208% [at 18.6 µM]. `COc1ccc(-c2cc(=O)c3c(O)cc(O[C@@H]4O[C@H](CO[C@@H]5O[C@@H](C)[C@H](O)[C@@H](O)[C@H]5O)[C@@H](O)[C@H](O)[C@H]4O)cc3o2)cc1O`: the compound was called inactive. The same measure, in the same setting: then `O=C(O)Cc1cn(-c2ccccc2)nc1-c1ccc(Cl)cc1`, with “inactive”. Still for that read-out and setting: the same measure for `C=C(C)C(=O)OCc1ccccc1`: “inactive”; for `CCOC(=O)[C@H](CCc1ccccc1)N[C@@H](C)C(=O)N1C(=O)N(C)C[C@H]1C(=O)O`: “inactive”. On the same count and under the same terms, then `CC(C)=O`, with “inactive”. Consider `Cc1cccc(C)c1OCC(C)N` (stereo not given), for which the outcome was inactive. Still for that read-out and setting: the same measure for `N[C@@H](CCC(=O)Nc1ccc([N+](=O)[O-])cc1)C(=O)O`: “inactive”; for `O=C1c2cccc3c2[C@H](CCC3)CN1[C@@H]1CN2CCC1CC2`: “inactive”. On to `C=Cc1ccccn1`, for which the result was inactive.

For the compound `CC1(C)S[C@@H]2[C@H](N=CN3CCCCCC3)C(=O)N2[C@H]1C(=O)O`, the compound was classed as inactive.

In the case of `On1nnc2ccccc21`, the compound was classed as inactive. On the same count and under the same terms, then `CC(C)c1ccc2cc(C(C)C)ccc2c1`, with “inactive”. The same measure, in the same setting: then `CCCCCOC(=O)CCC`, with “inactive”; and `NS(=O)(=O)c1ccc(NC(=O)CCC(=O)O)cc1`, with “inactive”.

On to `C#CC(C)N(C)C(=O)Nc1ccc(Cl)cc1` (stereo not given), for which the call was inactive. With `Cc1ccsc1/C=C/C1=NCCCN1C`, the fluorescence, % of Rose Bengal is -0.469% [at 18.6 µM].

The values are drawn from PubChem BioAssay (Tox21).
